# Test results from PubChem BioAssay AID1159580 (chemical genetic matrix, 2015).
# “And” between values parts separate entries of the source, which are not always exact repeats. Identical values can stand only once. About 2,000 (36%) of roughly 5,500 compounds were called active. Inconclusive results (about 18%) are left out. No stated cut-off is given here; in the data, active means normalized growth mostly below about 0.91 (no sharp cut-off); inconclusive means no clear call, values can overlap the other calls; inactive means mostly above about 0.92. Some of the results follow.
# Assay: chemical genetic growth profiling, strain panel (AID 1159580);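 further: tested at 20 µM; growth read once vehicle control cultures reached saturation at 30 °C; 1 = growth at the plate median or of vehicle wells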
# Settings: S. cerevisiae deletion strains, growth OD
structure (smiles),measurement,setting,value
c1cc2c(cc1[C@H]1OC[C@H]3[C@@H]1CO[C@H]3c1ccc3c(c1)OCO3)OCO2,normalized growth,"locus YAL013W, strain DEP1, stronger effect = lower value",0.93 (inactive)
same,normalized growth,"locus YAL021C, strain ccr4, stronger effect = lower value",0.936 (inactive)
same,normalized growth,"locus YAL026C, strain drs2, stronger effect = lower value",0.803 (active)
same,normalized growth,"locus YAL030W, strain snc1, stronger effect = lower value",0.908 (active)
same,normalized growth,"locus YBL061C, strain skt5, stronger effect = lower value",0.918 (active)
same,normalized growth,"locus YBR009C, strain hhf1, stronger effect = lower value",0.904 (active)
same,normalized growth,"locus YBR021W, strain FUR4, stronger effect = lower value",0.961 (inactive)
same,normalized growth,"locus YBR023C, strain chs3, stronger effect = lower value",0.906 (active)
same,normalized growth,"locus YBR171W, strain sec66, stronger effect = lower value",0.897 (inactive)
same,normalized growth,"locus YBR229C, strain ROT2, stronger effect = lower value",0.941 (inactive)
same,normalized growth,"locus YBR231C, strain swc5, stronger effect = lower value",0.922 (inactive)
same,normalized growth,"locus YBR279W, strain paf1, stronger effect = lower value",0.936 (inactive)
same,normalized growth,"locus YCL011C, strain gbp2, stronger effect = lower value",0.881 (active)
same,normalized growth,"locus YCL016C, strain dcc1, stronger effect = lower value",0.911 (active)
same,normalized growth,"locus YCL029C, strain bik1, stronger effect = lower value",0.933 (inactive)
same,normalized growth,"locus YCL061C, strain MRC1, stronger effect = lower value",0.93 (inactive)
same,normalized growth,"locus YCL069W, strain vba3, stronger effect = lower value",0.919 (active)
same,normalized growth,"locus YCR088W, strain abp1, stronger effect = lower value",0.911 (active)
same,normalized growth,"locus YDL005C, strain med2, stronger effect = lower value",0.915 (inactive)
same,normalized growth,"locus YDL035C, strain GPR1, stronger effect = lower value",0.906 (inactive)
same,normalized growth,"locus YDL040C, strain nat1, stronger effect = lower value",0.92 (active)
same,normalized growth,"locus YDL074C, strain BRE1, stronger effect = lower value",0.874 (inactive)
same,normalized growth,"locus YDL101C, strain DUN1, stronger effect = lower value",0.927 (inactive)
same,normalized growth,"locus YDL134C, strain PPH21, stronger effect = lower value",0.881 (active)
same,normalized growth,"locus YDL185W, strain tfp1, stronger effect = lower value",0.93 (inactive)
same,normalized growth,"locus YDL192W, strain arf1, stronger effect = lower value",0.877 (active)
same,normalized growth,"locus YDR001C, strain nth1, stronger effect = lower value",0.889 (active)
same,normalized growth,"locus YDR069C, strain doa4, stronger effect = lower value",0.956 (inactive)
same,normalized growth,"locus YDR101C, strain arx1, stronger effect = lower value",0.895 (active)
same,normalized growth,"locus YDR137W, strain rgp1, stronger effect = lower value",0.492 (active)
same,normalized growth,"locus YDR159W, strain sac3, stronger effect = lower value",0.856 (active)
same,normalized growth,"locus YDR162C, strain NBP2, stronger effect = lower value",0.894 (inactive)
same,normalized growth,"locus YDR195W, strain ref2",1.06 (inactive)
same,normalized growth,"locus YDR297W, strain sur2, stronger effect = lower value",0.905 (active)
same,normalized growth,"locus YDR318W, strain mcm21, stronger effect = lower value",0.867 (active)
same,normalized growth,"locus YDR334W, strain swr1, stronger effect = lower value",0.861 (active)
same,normalized growth,"locus YDR335W, strain msn5, stronger effect = lower value",0.934 (inactive)
same,normalized growth,"locus YDR388W, stronger effect = lower value",0.923 (active)
same,normalized growth,"locus YDR392W, strain spt3, stronger effect = lower value",0.371 (active)
same,normalized growth,"locus YDR502C, strain sam2, stronger effect = lower value",0.869 (active)
same,normalized growth,"locus YEL003W, strain gim4, stronger effect = lower value",0.911 (active)
same,normalized growth,"locus YEL037C, strain rad23, stronger effect = lower value",0.926 (inactive)
same,normalized growth,"locus YEL061C, strain CIN8 (second series), stronger effect = lower value",0.859 (active)
same,normalized growth,"locus YEL061C, strain CIN8, stronger effect = lower value",0.724 (active)
same,normalized growth,"locus YER015W, strain faa2, stronger effect = lower value",0.925 (active)
same,normalized growth,"locus YER016W, strain bim1, stronger effect = lower value",0.908 (active)
same,normalized growth,"locus YER110C, stronger effect = lower value",0.942 (inactive)
same,normalized growth,"locus YER111C, strain swi4, stronger effect = lower value",0.919 (inactive)
same,normalized growth,"locus YER155C, strain BEM2 (second series), stronger effect = lower value",0.783 (active)
same,normalized growth,"locus YER155C, strain BEM2, stronger effect = lower value",0.862 (active)
same,normalized growth,"locus YER167W, strain BCK2, stronger effect = lower value",0.813 (active)
same,normalized growth,"locus YFR010W, strain ubp6, stronger effect = lower value",0.938 (inactive)
same,normalized growth,"locus YGL078C, strain dbp3, stronger effect = lower value",0.958 (inactive)
same,normalized growth,"locus YGL086W, strain mad1, stronger effect = lower value",0.845 (active)
same,normalized growth,"locus YGL167C, strain pmr1, stronger effect = lower value",0.862 (active)
same,normalized growth,"locus YGL173C, strain kem1, stronger effect = lower value",0.904 (inactive)
same,normalized growth,"locus YGL227W, strain vid30, stronger effect = lower value",0.926 (inactive)
same,normalized growth,"locus YGL240W, strain doc1, stronger effect = lower value",0.89 (inactive)
same,normalized growth,"locus YGL248W, strain PDE1, stronger effect = lower value",0.901 (inactive)
same,normalized growth,"locus YGL253W, strain hxk2, stronger effect = lower value",0.845 (active)
same,normalized growth,"locus YGR078C, strain PAC10, stronger effect = lower value",0.856 (inactive)
same,normalized growth,"locus YGR135W, strain pre9, stronger effect = lower value",0.906 (inactive)
same,normalized growth,"locus YGR252W, strain gcn5, stronger effect = lower value",0.897 (inactive)
same,normalized growth,"locus YHR013C, strain ard1, stronger effect = lower value",0.871 (inactive)
same,normalized growth,"locus YHR027C, strain rpn1, stronger effect = lower value",0.913 (active)
same,normalized growth,"locus YHR030C, strain SLT2, stronger effect = lower value",0.87 (active) and 0.888 (inactive)
same,normalized growth,"locus YHR079C, strain IRE1 (second series), stronger effect = lower value",0.902 (active)
same,normalized growth,"locus YHR079C, strain IRE1, stronger effect = lower value",0.895 (inactive)
same,normalized growth,"locus YHR094C, strain hxt1, stronger effect = lower value",0.922 (active)
same,normalized growth,"locus YHR129C, strain ARP1, stronger effect = lower value",0.911 (active)
same,normalized growth,"locus YHR142W, strain chs7, stronger effect = lower value",0.803 (active)
same,normalized growth,"locus YHR200W, strain rpn10, stronger effect = lower value",0.884 (active)
same,normalized growth,"locus YIL066C, strain RNR3, stronger effect = lower value",0.828 (active)
same,normalized growth,"locus YIL073C, strain SPO22, stronger effect = lower value",0.783 (inactive)
same,normalized growth,"locus YIL125W, strain kgd1, stronger effect = lower value",0.889 (active)
same,normalized growth,"locus YIR030C, strain dcg1, stronger effect = lower value",0.901 (active)
same,normalized growth,"locus YJL092W, strain hpr5, stronger effect = lower value",0.914 (active)
same,normalized growth,"locus YJL095W, strain BCK1 (second series), stronger effect = lower value",0.904 (active)
same,normalized growth,"locus YJL095W, strain BCK1, stronger effect = lower value",0.714 (active) and 0.956 (inactive)
same,normalized growth,"locus YJL115W, strain asf1, stronger effect = lower value",0.904 (active)
same,normalized growth,"locus YJL129C, strain trk1, stronger effect = lower value",0.722 (active)
same,normalized growth,"locus YJL134W, strain LCB3, stronger effect = lower value",0.974 (inactive)
same,normalized growth,"locus YJL154C, strain vps35, stronger effect = lower value",0.936 (inactive)
same,normalized growth,"locus YJL164C, strain tpk1, stronger effect = lower value",0.896 (active)
same,normalized growth,"locus YJL166W, strain qcr8, stronger effect = lower value",0.88 (active)
same,normalized growth,"locus YJL168C, strain set2, stronger effect = lower value",0.927 (active)
same,normalized growth,"locus YJL187C, strain SWE1 (second series), stronger effect = lower value",0.925 (inactive)
same,normalized growth,"locus YJL187C, strain SWE1, stronger effect = lower value",0.932 (inactive)
same,normalized growth,"locus YJR043C, strain POL32, stronger effect = lower value",0.959 (inactive)
same,normalized growth,"locus YJR066W, strain TOR1, stronger effect = lower value",0.888 (inactive)
